Reference: PubChem BioAssay AID2158 (National Center for Advancing Translational Sciences (NCATS), 2009)
Several values for one entry are separate records, joined by “and”; a condition that tells them apart may be missing. Equal entries are not always repeated. Results filed as inconclusive are left out. A number with no mark means an inactive call. Activity calls are given as the source filed them. Calls come from the whole dose curve; as a rule, active = well fitted inhibition curve with a large enough effect; inconclusive = small, poorly fitted or top-dose-only effect; inactive = no such curve, though single readings can be large or run the other way.

Molecular target: Cruzipain (Trypanosoma cruzi) (UniProt P25779)
Assay: Confirmation qHTS Assay for Inhibitors of Cruzain; note: nearly all actives have a fitted effect of over 40% in size;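 for activity change, negative = inhibition: plate controls were uninhibited enzyme control for no effect and buffer wells lacking enzyme for full effect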
Conditions: purified cruzain, Z-FR-AMC fluorescence, 0.01% Triton
Description: Cruzain is a cysteine protease from the tropical parasite Trypanosoma cruzi. This assay protocol is a follow-up and confirmation of related AID 1478 (qHTS Assay for Promiscuous and Specific Inhibitors of Cruzain -- with detergent). Cruzain was assayed by the use of fluorogenic coumarin-based substrate Z-FR-AMC: proteolytic cleavage releases AMC, whose fluorescence is measured at 360 nm excitation and 450 nm emission. Purified cruzain was supplied by the labs of Prof. James McKerrow and Brian Shoichet, UC San Francisco. This assay had 0.01% Triton X-100 concentration. See following references for additional details: Jadhav A, et al. J Med Chem. 2010 Jan 14;53(1):37-51. Mott BT, et al. J Med Chem. 2010 Jan 14;53(1):52-60. Assay Provider: Shoichet, Brian; University of California, San Fancisco Screening Center PI: Austin, C.P. Screening Center: NIH Chemical Genomics Center [NCGC]
Buffer: 100 mM Sodium Acetate, pH 5.5, 5 mM DTT, Triton X-100 concentration: 0.01%. Reagents/Controls: Buffer in columns 3 and 4 as negative control (no enzyme). Substrate solution: 2 uM final concentration of Z-FR-AMC (catalog number I-1160, Bachem) dispensed throughout the plate. Enzyme: 1.5 nM Cruzain final concentration in columns 1, 2, 5-48. Column 1 is neutral (100% activity). Column 2 contained titration of covalent inhibitor K11777, starting concentration 1 mM, then 1:2 dilution in duplicate). Assay Steps: Three uL of enzyme or buffer were dispensed to 1536-well Greiner black solid bottom plates. Compounds and controls (23 nL) were transferred via Kalypsys PinTool. The plates were incubated for 15 min at room temperature, and then 1 uL of substrate solution was added to start the reaction. The plates were immediately transferred to and read 4 times every 30 seconds for 2 min on ViewLux High-throughput CCD imager (Perkin-Elmer) using 360 nm excitation and 450 nm emission fluorescence protocol. The fluorescence intensity difference between the third and the first time points (time lapse of 60 seconds) was used to compute reaction progress.
Potency is the fitted concentration of half-maximal effect.

Sequence of Cruzipain (Trypanosoma cruzi) (P25779 123-467 limits assumed): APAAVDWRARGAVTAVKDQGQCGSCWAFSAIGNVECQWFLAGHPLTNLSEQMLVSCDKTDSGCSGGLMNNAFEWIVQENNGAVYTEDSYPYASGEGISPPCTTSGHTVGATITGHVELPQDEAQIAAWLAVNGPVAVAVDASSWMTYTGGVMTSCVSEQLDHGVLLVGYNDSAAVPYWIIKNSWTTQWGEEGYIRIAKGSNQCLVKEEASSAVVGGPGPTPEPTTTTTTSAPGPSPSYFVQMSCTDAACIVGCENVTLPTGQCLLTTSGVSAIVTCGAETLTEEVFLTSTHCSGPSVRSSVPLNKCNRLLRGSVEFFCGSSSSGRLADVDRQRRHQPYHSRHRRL

| SMILES | Potency | activity change, negative = inhibition [%] |
| --- | --- | --- |
| Cc1ccccc1NC(=O)CSc1nnc(-c2ccco2)c(-c2ccco2)n1 | 14.1 µM (active) | – |
| Cc1ccc(-c2c3c(=O)n(C)c(=O)n(C)c3cn2-n2cnnc2)cc1 | 25.1 µM (active) | – |
| CCNc1nc(C#N)nc2c1ncn2-c1cccc(Cl)c1 | 0.0631 µM (active) | – |
| Cc1cccc(C(=O)NCC(=O)OC(C(=O)Nc2cc(C(F)(F)F)ccc2Cl)c2ccccc2)c1 (stereo not given) | 7.94 µM (active) | – |
| O=C(Cn1cc(CN(Cc2ccccc2)Cc2ccccc2)nn1)Nc1cc(C(F)(F)F)ccc1Cl | – | -13.2 |
| CCCCNc1nc(C#N)nc(Nc2ccccc2)n1 | 0.891 µM (active) | – |
| O=C(N/N=C\c1ccccc1O)c1ccccc1O | – | -9.61 |
| N#Cc1nc(Nc2cc(Cl)cc(Cl)c2)nc(NC2CCCC2)n1 | 0.398 µM (active) | – |
| Cc1cccc(OCCCn2c(CCNC(=O)C3CCCCC3)nc3ccccc32)c1 | 794 nM (active) and 708 nM (active) | – |
| N#Cc1nc(Nc2ccc(-c3ccccc3)cc2)nc(NC2CCCC2)n1 | 3.98 µM (active) | – |
| CCOC(=O)CNC(=O)C1CCCCC1 | – | -11.9 |
| CCC(C)NC(=O)c1ccc2nc(-c3ccco3)c(-c3ccco3)nc2c1 (stereo not given) | 7.08 µM (active) | – |
| O=C(NCc1nnc(-c2cc3ccccc3[nH]2)s1)c1ccccc1 | – | 1 |
| NC(=O)C(OC(=O)CNC(=O)C1CCCCC1)c1ccccc1 (stereo not given) | 2.51 µM (active) | – |
| O=C(CNC(=O)C1CCCC1)OC(C(=O)Nc1cc(C(F)(F)F)ccc1Cl)c1ccccc1 (stereo not given) | 7.94 µM (active) | – |
| COc1cc(NC(=O)C(OC(=O)CNC(=O)c2ccccc2)c2ccccc2)c(OC)cc1Cl (stereo not given) | 11.2 µM (active) | – |
| CC(C)(C)OC(=O)NCC(=O)NNC(=O)c1cc2ccccc2[nH]1 | – | -2.11 |
| CCNc1nc(C#N)nc(Nc2ccccc2)n1 | 0.708 µM (active) | – |
| CCOc1ccc(CN2C(=O)c3ccccc3Sc3ccc(C(=O)NCc4ccc5c(c4)OCO5)cc32)cc1 | – | 6.89 |
| N#CN1CCC(NS(=O)(=O)c2cccc(C(F)(F)F)c2)CC1 | – | 0.31 |

| SMILES | Potency | activity change, negative = inhibition [%] |
| --- | --- | --- |
| CCCCC(O)C(=O)Nc1cc(C(F)(F)F)ccc1Cl (stereo not given) | – | -16.9 |
| Cc1ccccc1OCC(=O)NCC(=O)OCC(=O)c1ccc2c(c1)CCCC2 | – | -3.79 |
| O=C(CNC(=O)C1CCCCC1)OCC(=O)c1ccc(-c2ccccc2)cc1 | 1.58 µM (active) | – |
| CCC(C(=O)NC1CCCCC1)n1c(SCc2ccc(F)cc2)nc2ccncc21 (stereo not given) | 4.47 µM (active) | – |
| CCOc1ccc(-c2cc3nc(C4CCN(C(=O)OC(C)(C)C)CC4)c(C(=O)O)cn3n2)cc1 | – | -33 |
| COc1ccc(C(=O)C(C)OC(=O)CNC(=O)C2CCCCC2)cc1 (stereo not given) | 1.41 µM (active) | – |
| CCCCNC(=O)Cn1c(SCc2cccc(C)c2)nc2ccncc21 | – | -22.6 |
| COC(=O)Cn1c(=NC(=O)c2ccc(Cl)s2)sc2cc(C)ccc21 | – | -20 |
| N#Cc1nc(N2CCCC2)nc(N(c2ccccc2)c2ccccc2)n1 | 1 µM (active) | – |
| CCNC(=O)c1ccc2nc(-c3ccccc3)c(-c3ccccc3)nc2c1 | – | -14.3 |
| O=C(COC(=O)CNC(=O)C1CCCCC1)Nc1cc(C(F)(F)F)ccc1Cl | 2.82 µM (active) | – |
| c1ccc2cc3c(NCCN4CCOCC4)ccnc3cc2c1 | – | -21.6 |
| COc1ccc(NC(=O)C(OC(=O)CNC(=O)c2ccccc2)c2ccccc2)cc1Cl (stereo not given) | 12.6 µM (active) | – |
| CC(C)(C)OC(=O)NCc1nnc(-c2cc3ccccc3[nH]2)o1 | – | 0.21 |
| CC(C)(C)c1ccccc1Nc1nc(C#N)nc(NC2CCCC2)n1 | 2 µM (active) | – |
| CC(=O)Nc1ccc(/C=C/C(=O)c2ccc(-n3nncc3-c3ccccc3)cc2)cc1 | – | 31.4 |
| CC(C)C[C@H](N)c1nnc(S(=O)(=O)Cc2cccc(F)c2)o1 | 15.8 µM (active) | – |
| CCc1ccc(OCCCn2c(CCCNC(=O)C3CCCCC3)nc3ccccc32)cc1 | – | -18.8 |
| COc1cccc2c1[C@@H]1CN(CCCCn3c(=O)[nH]c4c(sc5ncc(-c6ccccc6)nc54)c3=O)C[C@@H]1CO2 | 15.8 µM (active) | – |
| COc1ccc(-c2nn3c(-c4cc(-c5ccccc5)n[nH]4)nnc3s2)cc1 | – | -14.7 |
